The list is not random: actives were taken first. Their share in the collection is about 27%.
CYP2C19 act: activators of human cytochrome P450 2C19; P33261; recombinant CYP2C19, luciferin-H EGE luminescence; hits give high values; 0 = fully inhibited enzyme, 1 = untreated enzyme; activation factor at 5 µM; 96,000 tested, under 10 active;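 active = activation factor of at least 2 at 5 µM in the primary screen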;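 also: 0 = wells with 2.5 mM tranylcypromine and 1 = vehicle-only wells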
CYP2C19 inh: blocks human cytochrome P450 2C19; P33261; CYP2C19 Supersomes, luciferin-H EGE luminescence, 30 min; inhibition, % at 5 µM; 21% of 96,000 active;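 active = CYP2C19 inhibition above a set limit at 5 µM in the primary screen, cut at about 50% in these data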;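 also: plate controls were negative control wells for no effect and 2.5 mM tranylcypromine positive control for full effect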
CYP2C9 act: activators of human CYP2C9 | 1.4% of 96,000 active | AID 1024 | activation factor at 5 µM | recombinant CYP2C9, luciferin-H conversion, luminescence; hits give high values; factor 1 = untreated enzyme, 0 = blocked;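 active = activation factor of 2 or more for CYP2C9 at a 5 µM dose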;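 also: 0 = sulfaphenazole-blocked wells and 1 = vehicle-only wells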
Cav3 T inh: blocks human Cav3.2 T-type calcium channel; O95180; Cav3.2-expressing cells, Fluo-4 calcium fluorescence FDSS; hits give low values; B-score at 10 µM; 4% of 100,000 active;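 active = single-dose well whose peak fluorescence ratio is a statistical outlier from its plate by either plate-standardised score or position-corrected B-score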
Target sequence (O95180 whole entry, looked up): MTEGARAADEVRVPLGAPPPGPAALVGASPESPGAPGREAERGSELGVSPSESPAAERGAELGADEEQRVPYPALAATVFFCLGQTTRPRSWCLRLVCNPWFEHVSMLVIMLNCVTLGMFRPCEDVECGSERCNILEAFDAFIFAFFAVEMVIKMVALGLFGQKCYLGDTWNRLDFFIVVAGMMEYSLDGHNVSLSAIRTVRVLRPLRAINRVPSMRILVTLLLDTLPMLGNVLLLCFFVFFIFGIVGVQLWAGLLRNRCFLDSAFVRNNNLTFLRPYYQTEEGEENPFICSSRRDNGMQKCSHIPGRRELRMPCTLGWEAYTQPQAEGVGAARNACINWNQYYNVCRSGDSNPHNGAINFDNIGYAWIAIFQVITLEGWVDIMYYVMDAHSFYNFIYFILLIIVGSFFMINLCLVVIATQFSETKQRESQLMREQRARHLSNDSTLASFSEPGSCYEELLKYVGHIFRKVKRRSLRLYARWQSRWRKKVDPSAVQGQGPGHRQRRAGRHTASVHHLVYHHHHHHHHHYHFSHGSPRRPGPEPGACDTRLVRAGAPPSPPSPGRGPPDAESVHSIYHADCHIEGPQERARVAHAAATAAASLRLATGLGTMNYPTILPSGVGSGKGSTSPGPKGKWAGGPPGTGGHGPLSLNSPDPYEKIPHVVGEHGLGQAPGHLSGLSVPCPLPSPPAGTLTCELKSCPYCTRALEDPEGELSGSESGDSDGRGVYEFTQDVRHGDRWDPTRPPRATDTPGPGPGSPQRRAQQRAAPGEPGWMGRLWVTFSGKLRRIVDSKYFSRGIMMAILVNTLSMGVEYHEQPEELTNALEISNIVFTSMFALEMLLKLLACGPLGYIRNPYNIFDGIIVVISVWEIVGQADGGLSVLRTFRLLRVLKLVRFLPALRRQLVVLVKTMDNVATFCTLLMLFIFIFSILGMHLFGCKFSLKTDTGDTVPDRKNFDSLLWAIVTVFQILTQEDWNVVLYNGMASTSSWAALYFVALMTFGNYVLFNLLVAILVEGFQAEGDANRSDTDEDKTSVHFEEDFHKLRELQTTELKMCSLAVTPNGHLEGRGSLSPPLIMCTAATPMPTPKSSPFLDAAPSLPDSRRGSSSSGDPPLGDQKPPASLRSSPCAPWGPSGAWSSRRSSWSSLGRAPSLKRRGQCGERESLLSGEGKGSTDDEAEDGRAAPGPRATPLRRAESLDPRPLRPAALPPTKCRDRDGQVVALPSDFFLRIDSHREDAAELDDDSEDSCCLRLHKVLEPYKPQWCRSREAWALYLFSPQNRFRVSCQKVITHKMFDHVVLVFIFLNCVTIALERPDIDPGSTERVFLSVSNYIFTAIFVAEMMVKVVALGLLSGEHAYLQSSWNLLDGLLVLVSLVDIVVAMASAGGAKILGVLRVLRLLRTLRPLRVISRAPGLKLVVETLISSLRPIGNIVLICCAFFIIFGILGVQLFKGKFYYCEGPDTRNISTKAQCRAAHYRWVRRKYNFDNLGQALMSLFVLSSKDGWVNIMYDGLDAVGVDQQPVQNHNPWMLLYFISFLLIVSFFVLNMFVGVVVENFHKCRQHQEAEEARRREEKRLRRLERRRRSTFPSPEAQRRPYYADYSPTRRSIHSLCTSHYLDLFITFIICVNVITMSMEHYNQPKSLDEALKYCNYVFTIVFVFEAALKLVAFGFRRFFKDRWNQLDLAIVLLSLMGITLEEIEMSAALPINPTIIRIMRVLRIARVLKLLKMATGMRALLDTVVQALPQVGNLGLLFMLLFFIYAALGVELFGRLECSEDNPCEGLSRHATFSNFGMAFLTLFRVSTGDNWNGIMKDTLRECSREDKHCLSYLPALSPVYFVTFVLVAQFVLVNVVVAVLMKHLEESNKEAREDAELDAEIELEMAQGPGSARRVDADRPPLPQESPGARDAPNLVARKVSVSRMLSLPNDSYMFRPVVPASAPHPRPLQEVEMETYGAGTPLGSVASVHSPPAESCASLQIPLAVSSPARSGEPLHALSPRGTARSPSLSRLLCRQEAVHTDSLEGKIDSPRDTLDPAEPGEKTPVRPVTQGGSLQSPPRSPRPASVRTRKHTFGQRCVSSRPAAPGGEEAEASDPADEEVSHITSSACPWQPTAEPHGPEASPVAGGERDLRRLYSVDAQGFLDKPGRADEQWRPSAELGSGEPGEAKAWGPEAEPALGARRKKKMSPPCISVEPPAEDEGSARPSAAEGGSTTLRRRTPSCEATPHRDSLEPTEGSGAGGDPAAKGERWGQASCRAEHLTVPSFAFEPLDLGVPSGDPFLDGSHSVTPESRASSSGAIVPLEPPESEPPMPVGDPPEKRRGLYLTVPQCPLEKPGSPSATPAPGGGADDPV
CYP2C9 inh: human CYP2C9 inhibition. CYP2C9 Supersomes, luciferin-H conversion, luminescence. inhibition, % at 5 µM. 20% of 96,000 active. AID 777;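 active = blocking of liver enzyme CYP2C9 beyond about 50% at 5 µM, limit read from the data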
Active calls of the source: *.

What do the screens show for `Cc1ccc(C(=O)Nc2cccc(C(=O)NCc3ccccc3)c2)o1`?
CYP2C19 act: 0.5; CYP2C19 inh: 52.1*; CYP2C9 act: 0.1; Cav3 T inh: 0.0522; CYP2C9 inh: 87.9*

Results for CCOP(=O)(CC(C(C)=O)C(O)c1ccccc1)OCC (stereo not given) ?
Cav3 T inh: -0.0237

What do the screens show for `CC1CCN(C(c2cccs2)c2nnnn2Cc2ccccc2)CC1` (stereo not given)?
CYP2C19 act: 0.1; CYP2C19 inh: 88.5*; CYP2C9 act: 0.6; Cav3 T inh: -3.67; CYP2C9 inh: 36.5

How did CCOC(=O)C1=C(c2ccccc2)OC(N)=C(C#N)C1C(C)C (stereo not given) do in these assays?
CYP2C19 act: 0.7; CYP2C19 inh: 32.4; CYP2C9 act: 0.9; Cav3 T inh: -1.06; CYP2C9 inh: 9.8

How did COc1ccc(N(CC(=O)NCC2CCCO2)S(=O)(=O)c2c(C)noc2C)cc1 (stereo not given) do in these assays?
CYP2C19 act: 0.7; CYP2C19 inh: 31.2; CYP2C9 act: 0.9; Cav3 T inh: -1.24; CYP2C9 inh: 11.3

How did CCn1c(SCC(=O)c2cccs2)nnc1-c1cccs1 do in these assays?
CYP2C19 act: 0; CYP2C19 inh: 97.7*; CYP2C9 act: 0.5; Cav3 T inh: 0.545; CYP2C9 inh: 45.1

What do the screens show for `O=C(Nc1ccc2c(c1)nc1n2CCOC1)c1ccccc1`?
CYP2C19 act: 1; CYP2C19 inh: -0.6; CYP2C9 act: 1; Cav3 T inh: -0.167; CYP2C9 inh: -0.2

How did Cc1cc(Br)ccc1NC(=O)CNC(=O)CN(C)Cc1nc2ccccc2c(=O)[nH]1 do in these assays?
CYP2C19 act: 0.3; CYP2C19 inh: 67.7*; CYP2C9 act: 0.4; Cav3 T inh: -0.0943; CYP2C9 inh: 63.1*

How did CS(=O)(=O)N(Cc1ccccc1)c1ccc(C(=O)NCCSCc2ccco2)cc1 do in these assays?
Cav3 T inh: -2.35

How did CCOC(=O)C1=C(CSc2nncn2C)NC(=O)NC1c1cc(OCC)ccc1OCC (stereo not given) do in these assays?
CYP2C19 act: 1.2; CYP2C19 inh: -17.2; CYP2C9 act: 1.2; CYP2C9 inh: -23.2

What do the screens show for `Cc1cccc(-c2nnc(SCc3nc4ccccc4[nH]3)n2Cc2ccco2)c1`?
CYP2C19 act: 0.5; CYP2C19 inh: 54.1*; CYP2C9 act: 0.3; Cav3 T inh: -4.8*; CYP2C9 inh: 69.9*

Results for Cn1c(=O)[nH]c(=O)c2c1nc(SCC(O)CO)n2Cc1ccccc1Cl (stereo not given) ?
CYP2C19 act: 1.1; CYP2C19 inh: -12.7; CYP2C9 act: 1; Cav3 T inh: 0.397; CYP2C9 inh: 0.2

How did COc1ccc(-c2c[n+]3c4n2CCCCC4=C(c2ccccc2)C3)cc1 do in these assays?
CYP2C19 act: 1.1; CYP2C19 inh: -10.8; CYP2C9 act: 1; Cav3 T inh: -1.34; CYP2C9 inh: -0.9

Results for Cn1c(SCC(=O)N2CCN(c3ccccc3)CC2)nnc1-c1c[nH]c2ccccc12 ?
CYP2C19 act: 0.5; CYP2C19 inh: 54.3*; CYP2C9 act: 0.8; Cav3 T inh: -0.649; CYP2C9 inh: 15.7

Results for Cc1cc(Cl)cc(Cl)c1OCCOc1cccc2cccnc12 ?
CYP2C19 act: 0.6; CYP2C19 inh: 39.7; CYP2C9 act: 1.9; Cav3 T inh: -0.136; CYP2C9 inh: -85.2

What do the screens show for `O=C(CCSc1nc(-c2ccc3c(c2)OCO3)cc(C(F)(F)F)n1)NCc1ccccc1`?
Cav3 T inh: -1.05

Results for N/C(CC(=O)Nc1cccc(C(F)(F)F)c1)=N/O ?
CYP2C19 act: 0.9; CYP2C19 inh: 10.7; CYP2C9 act: 1; Cav3 T inh: 1.63; CYP2C9 inh: 0.5

What do the screens show for `O=C(COC(=O)c1cccnc1Cl)c1cccc(Cl)c1`?
CYP2C19 act: 0.4; CYP2C19 inh: 56.2*; CYP2C9 act: 1; Cav3 T inh: -0.993; CYP2C9 inh: 2.0

What do the screens show for `CC(=O)NC(CC(C)C)C(=O)NC(=O)NCc1ccccc1` (stereo not given)?
CYP2C19 act: 0.8; CYP2C19 inh: 19.5; CYP2C9 act: 1.1; Cav3 T inh: 0.637; CYP2C9 inh: -5.2

How did COC(=O)c1c(C(=O)OC)c2cc(C)ccn2c1Cl do in these assays?
CYP2C19 act: 0.5; CYP2C19 inh: 46.7; CYP2C9 act: 0.5; Cav3 T inh: -0.929; CYP2C9 inh: 54.1*

What do the screens show for `CCN(CC(=O)Nc1ccc2c(c1)OC(F)(F)O2)Cc1nc2ccccc2c(=O)[nH]1`?
CYP2C19 act: 0.1; CYP2C19 inh: 88.2*; CYP2C9 act: 0.1; Cav3 T inh: -1.55; CYP2C9 inh: 91.6*

What do the screens show for `c1coc(-c2nnc3sc(Cc4cccs4)nn23)c1`?
CYP2C19 act: 0.3; CYP2C19 inh: 68.6*; CYP2C9 act: 0.5; Cav3 T inh: 0.0874; CYP2C9 inh: 54.7*

How did COc1ccc(S(=O)(=O)Cc2ccc(C(=O)NC3CC3)o2)cc1 do in these assays?
CYP2C19 act: 0.8; CYP2C19 inh: 16.0; CYP2C9 act: 2.2*; Cav3 T inh: 0.106; CYP2C9 inh: -124.0

What do the screens show for `Cc1ccc(CNC(=O)C(=O)NCC2OCCN2S(=O)(=O)c2ccc3c(c2)OCCO3)cc1` (stereo not given)?
Cav3 T inh: -4.5*

How did COC(=O)c1cc2n3ccccc3c(C)c(-c3ccccc3)c-2c1C(=O)OC do in these assays?
CYP2C19 act: 0.5; CYP2C19 inh: 54.0*; CYP2C9 act: 0.2; Cav3 T inh: -0.0559; CYP2C9 inh: 81.3*

Results for COC(=O)c1ccccc1NS(=O)(=O)c1cn(C)c(=O)n(C)c1=O ?
CYP2C19 act: 0.9; CYP2C19 inh: 8.7; CYP2C9 act: 0.9; Cav3 T inh: -0.284; CYP2C9 inh: 8.2

What do the screens show for `CCOC(=O)NC(=O)COC(=O)Cc1cc(OC)c(OC)c(OC)c1`?
CYP2C19 act: 0.9; CYP2C19 inh: 7.8; CYP2C9 act: 1; Cav3 T inh: -0.0466; CYP2C9 inh: 1.5

Results for COc1ccc(C(=O)Oc2cc(/C=N/NS(=O)(=O)c3ccccc3)ccc2OC)cc1 ?
CYP2C19 act: 0.8; CYP2C19 inh: 18.9; CYP2C9 act: 0.7; Cav3 T inh: 0.786; CYP2C9 inh: 32.8

What do the screens show for `Cc1ccc(NS(=O)(=O)c2cc(C(=O)O)ccc2Cl)cc1`?
CYP2C19 act: 0.8; CYP2C19 inh: 22.8; CYP2C9 act: 0.7; Cav3 T inh: -0.363; CYP2C9 inh: 28.6

How did CCOC(=O)c1cnc(SCC(=O)Nc2ccc(N3CCOCC3)c(Cl)c2)nc1N do in these assays?
CYP2C19 act: 0.9; CYP2C19 inh: 11.5; CYP2C9 act: 0.2; Cav3 T inh: -0.0295; CYP2C9 inh: 80.8*

How did O=C(Cn1cnc2ccccc21)N/N=C/c1ccccn1 do in these assays?
CYP2C19 act: 1; CYP2C19 inh: 3.1; CYP2C9 act: 0.7; CYP2C9 inh: 28.8

Results for Cc1ccc2c(c1)nnn2C1CCN(C(=O)NC23CC4CC(CC(C4)C2)C3)CC1 ?
CYP2C19 act: 0.5; CYP2C19 inh: 54.9*; CYP2C9 act: 1; Cav3 T inh: 0.114; CYP2C9 inh: 3.0

Results for CCN(CC)S(=O)(=O)c1cccc(-c2nnc(SCCOc3ccc(Cl)cc3)o2)c1 ?
CYP2C19 act: 0.4; CYP2C19 inh: 61.1*; CYP2C9 act: 2*; Cav3 T inh: -7.92*; CYP2C9 inh: -97.4

How did COc1ccc(N2C(=O)CCC(C(=O)NCc3cccnc3)C2c2ccc(OC)c(OC)c2)cc1 (stereo not given) do in these assays?
CYP2C19 act: 0.8; CYP2C19 inh: 18.8; CYP2C9 act: 0.8; Cav3 T inh: -0.0223; CYP2C9 inh: 15.7

Results for CCCn1c(SCc2nc(-c3cccs3)no2)nnc1-c1ccncc1 ?
CYP2C19 act: 0.4; CYP2C19 inh: 56.4*; CYP2C9 act: 0.7; Cav3 T inh: 0.662; CYP2C9 inh: 29.8

Bioassay records from PubChem.
